CYP2C19 inh = blockers of cytochrome P450 2C19 activity – biochemical, luminescence, ADME assay, primary screen | inhibition, % at 5 µM | AID 778, 2007 | CYP2C19 Supersomes, luciferin-H EGE luminescence, 30 min | P33261 | 96,000 compounds, 21% hits;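 active = CYP2C19 inhibition above a set limit at 5 µM in the primary screen, cut at about 50% in these data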;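 also: plate controls were negative control wells for no effect and 2.5 mM tranylcypromine positive control for full effect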
CYP2C19 activ = human CYP2C19 activators, primary screen, biochemical, luminescence; Cytochrome P450 2C19 (Homo sapiens), P33261; activation factor at 5 µM; 96,000 tested, under 10 active; recombinant CYP2C19, luciferin-H EGE luminescence; active compounds read high; 0 = fully inhibited enzyme, 1 = untreated enzyme;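 active = activation factor of at least 2 at 5 µM in the primary screen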;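 also: 0 = wells with 2.5 mM tranylcypromine and 1 = vehicle-only wells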
CYP2C9 inhib = blockers of cytochrome P450 2C9 activity – biochemical, luminescence, ADME assay, primary screen; P11712; CYP2C9 Supersomes, luciferin-H conversion; inhibition, % at 5 µM; 96,000 compounds, 20% hits;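 active = blocking of liver enzyme CYP2C9 beyond about 50% at 5 µM, limit read from the data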
Target sequence (P11712 whole entry, looked up): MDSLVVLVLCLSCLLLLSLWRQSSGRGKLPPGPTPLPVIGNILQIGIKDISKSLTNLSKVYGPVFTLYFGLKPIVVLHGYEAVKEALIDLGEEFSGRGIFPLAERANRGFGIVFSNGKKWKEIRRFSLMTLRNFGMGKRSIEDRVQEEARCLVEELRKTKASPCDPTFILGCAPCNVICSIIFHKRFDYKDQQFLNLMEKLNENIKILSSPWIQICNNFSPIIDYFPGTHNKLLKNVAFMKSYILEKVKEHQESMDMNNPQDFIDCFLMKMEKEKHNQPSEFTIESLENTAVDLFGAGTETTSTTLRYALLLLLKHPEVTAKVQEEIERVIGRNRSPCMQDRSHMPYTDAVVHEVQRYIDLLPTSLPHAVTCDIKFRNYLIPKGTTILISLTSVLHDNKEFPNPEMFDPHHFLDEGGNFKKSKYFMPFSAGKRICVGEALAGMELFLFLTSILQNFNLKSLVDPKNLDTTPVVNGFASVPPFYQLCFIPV
CYP2C9 activ = human CYP2C9 activators, primary screen, biochemical, luminescence | Cytochrome P450 2C9 (Homo sapiens), P11712 | recombinant CYP2C9, luciferin-H conversion; active compounds read high; factor 1 = untreated enzyme, 0 = blocked | activation factor at 5 µM | 96,000 compounds, 1.4% hits | AID 1024, 2008;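 active = activation factor of 2 or more for CYP2C9 at a 5 µM dose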;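 also: 0 = sulfaphenazole-blocked wells and 1 = vehicle-only wells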
Measles CPE = compounds protecting cells from measles virus cytopathic effect, primary screen, measles RdRp inhibitor project, single point, MLSMR library, absorbance. Measles virus-infected cells, CPE protection. protection (pct of control), % at 4 µM. 140,000 compounds, 1.5% hits; in the data active = protection mostly above about 24%, no sharp cut-off; inactive = mostly below about 26%
* marks the source's active call; other numbers are inactive results; x = no result shown. Rows were chosen to be rich in hits. Some 22% of all compounds tested hit in one or more screens of this group.

SMILES | CYP2C19 inh | CYP2C19 activ | CYP2C9 inhib | CYP2C9 activ | Measles CPE
COC(=O)C1=CN(C2CC2)C=C(C(=O)OC)C1c1ccccc1OC | 70.0* | 0.3 | 65.8* | 0.3 | 34.4
COC(=O)c1ccccc1NS(=O)(=O)c1ccc(O)c(C(=O)O)c1 | 8.9 | 0.9 | 90.6* | 0.1 | 6.3
COC(=O)N1[C@H](Cc2ccccc2)C=C[C@]1(C)C(=O)NCc1ccccn1 | x | x | x | x | 4.0
COc1ccc(-c2cc3nc4c(c(=O)n3[nH]2)CCC4)cc1 | 1.6 | 1 | 4.5 | 1 | 4.8
Cc1ncsc1C(=O)N1N=C2/C(=C/c3ccccc3)CCCC2C1c1ccccc1 (configuration not stated) | 5.8 | 0.9 | 51.7* | 0.5 | 3.9
O=C(CCCn1c(=S)[nH]c2ccccc2c1=O)N1CCN(c2cccc(Cl)c2)CC1 | -11.7 | 1.1 | -2.6 | 1 | 59.0*
CCCC(=O)Nc1ccccc1NC(=O)CN(C)S(=O)(=O)c1ccccc1 | 10.3 | 0.9 | 58.4* | 0.4 | 1.5
CC(C)Cn1c(N)c(C(=O)COC(=O)C2=COCCO2)c(=O)n(C)c1=O | x | x | x | x | 3.8
N#C/C(=C\c1ccc(Cl)cc1)c1nc2ncccc2[nH]1 | 14.7 | 0.9 | 60.7* | 0.4 | 0.5
C=CCc1cccc2cc(C(=O)OCC(=O)c3ccccc3)c(=O)oc12 | -12.6 | 1.1 | -187.2 | 2.9* | 9.4
CN1CCN(C(=O)Nc2cccc3ccccc23)CC1 | -6.2 | 1.1 | -19.2 | 1.2 | 5.0
C/C(=N\NC(=O)c1ccc(F)cc1)c1cccc(NC(=O)c2ccco2)c1 | 14.0 | 0.9 | -20.0 | 1.2 | 22.5
CCOCCCNC(=O)c1ccc2c(c1)N(Cc1ccccc1)C(=O)CS2=O (configuration not stated) | 34.5 | 0.7 | 41.5 | 0.6 | 6.2
CCCn1c(=O)[nH]c(=O)c2c1nc(-c1ccc(OC(F)F)c(OC)c1)n2CCOC | 44.8 | 0.6 | 53.9* | 0.5 | 27.1
COc1ccccc1N1CCN(C(=O)COc2ccc(C)cc2Br)CC1 | 49.8 | 0.5 | 9.0 | 0.9 | 5.3
CC1(C)CC(=O)C(C2C3=C(CC(C)(C)CC3=O)Oc3ccccc32)=C(O)C1 (configuration not stated) | 7.8 | 0.9 | 43.5 | 0.6 | 5.4
CCOc1ccccc1C1C(C#N)=C(N)Oc2cc(N)ccc21 (configuration not stated) | 75.9* | 0.2 | 69.6* | 0.3 | 33.6
CCC(C)[C@H](NC(=O)Nc1cccc(OC)c1)C(=O)OC (some centres not stated) | 54.7* | 0.5 | 11.1 | 0.9 | 19.3
COc1ccc(Cn2c(CCC(=O)N3CCN(c4ccccn4)CC3)nc3ncccc3c2=O)cc1 | 29.0 | 0.7 | 43.0 | 0.6 | 5.4
Clc1ccc(-c2nnc3sc(-c4ccco4)nn23)c(Cl)c1 | -2.0 | 1 | 8.0 | 0.9 | x
CCc1ccccc1SCc1noc(C(=O)NCC2CCCO2)c1C(=O)O (configuration not stated) | 21.6 | 0.8 | 0.7 | 1 | 14.3
NC(=O)c1ccccc1N/C=C/C(=O)c1ccccc1 | 74.4* | 0.3 | 44.6 | 0.6 | 7.9
COc1ccccc1NC(=O)CSc1nnc(C)n1Cc1ccccc1 | 52.3* | 0.5 | -3.3 | 1 | 16.2
COc1cccc(C(=O)Nc2cc(C)ccc2NC(=O)COc2ccccc2)c1 | -11.4 | 1.1 | 12.4 | 0.9 | 1.1
N#CC1=C(N)Oc2cc(N)ccc2C1C1CCCCC1 (configuration not stated) | 83.5* | 0.2 | 31.4 | 0.7 | 6.2
SMILES | CYP2C19 inh | CYP2C19 activ | CYP2C9 inhib | CYP2C9 activ | Measles CPE
C=CCOC(=O)C1=C(C)NC(SCC(=O)NC(=O)OCC)=C(C#N)C1c1cccnc1 (configuration not stated) | 87.3* | 0.1 | 91.9* | 0.1 | 17.4
CCCC(c1nnnn1CCOC)N1CCN(Cc2ccccc2)CC1 (configuration not stated) | x | x | x | x | 22.9
COc1ccc2sc(C)nc2c1NC(C)=O | 17.6 | 0.8 | 84.2* | 0.2 | 7.7
COc1ccc(NC(=O)c2cc(C)on2)cc1OC | 1.4 | 1 | -2.8 | 1 | 0.2
O=C(c1sc2ccccc2c1Cl)N(Cc1cccs1)C1CCS(=O)(=O)C1 (configuration not stated) | 45.1 | 0.5 | 53.0* | 0.5 | 7.5
Cc1ccc(Cn2c(CN3CCN(C(=O)c4ccco4)CC3)nc3c2c(=O)n(C)c(=O)n3C)cc1 | 27.5 | 0.7 | 40.5 | 0.6 | 7.0
